# PubChem BioAssay AID2563 (Broad Institute, 2010)
# Screen size: about 290,000 compounds; about 800 (0.28%) were called active. This is one part of a sample in which actives are shown more often than they occur.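 How the source made its calls: active means fall in fluorescence gain of 50% or more versus controls, with final raw signal at or below 3038400; inconclusive means same 50% fall but final raw signal above 3038400; inactive means fall in fluorescence gain under 50%.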
# Target: CAAX prenyl protease 2 (Saccharomyces cerevisiae (strain ATCC 204508 / S288c)) (UniProt Q03530)
# Sequence (Q03530 whole entry, looked up): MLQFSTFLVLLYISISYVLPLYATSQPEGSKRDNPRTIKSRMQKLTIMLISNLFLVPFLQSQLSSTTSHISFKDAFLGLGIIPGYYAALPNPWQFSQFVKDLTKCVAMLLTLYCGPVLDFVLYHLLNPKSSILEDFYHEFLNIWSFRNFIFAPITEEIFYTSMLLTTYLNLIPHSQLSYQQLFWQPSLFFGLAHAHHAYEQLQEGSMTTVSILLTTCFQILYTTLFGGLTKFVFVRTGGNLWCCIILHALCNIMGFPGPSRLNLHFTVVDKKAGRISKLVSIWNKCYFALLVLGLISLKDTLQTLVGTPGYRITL
# Test: yeast Rce1p protease inhibitors, primary screen, biochemical, fluorescence, cell-free homogeneous (AID 2563)
# Conditions: yeast membranes, quenched prenylated peptide cleavage fluorescence
row,Structure (SMILES),outcome
1,CCOC(=O)c1c(N)n(CCN2CCOCC2)c2nc3ccccc3nc12,inactive
2,CCOC(=O)c1c(N)n(Cc2ccccc2)c2nc3ccccc3nc12,inactive
3,COc1cc(Cn2c(N)c(C(=O)NCc3ccco3)c3nc4ccccc4nc32)cc(OC)c1OC,active
4,COC(=O)C1=C(c2cc3ccccc3s2)C[C@@H]2CC[C@H]1N2C(=O)NCCO,inactive
5,Cc1cc(N2C(=O)C3CCCN3C2c2ccc(Cl)c(Cl)c2)no1 (stereo not given),inactive
